# Measured values reported in PubChem BioAssay (NCATS).
# Several values for one entry are separate records, joined by “and”; a condition that tells them apart may be missing. Equal entries are not always repeated. Inconclusive results are not listed. A call without a number means that no potency is given here. Activity calls are given as the source filed them. Calls come from the whole dose curve; as a rule, active = well fitted inhibition curve with a large enough effect; inconclusive = small, poorly fitted or top-dose-only effect; inactive = flat fitted curve, though single readings scatter.
# Biological target: Ubiquitin carboxyl-terminal hydrolase 1 (Homo sapiens) (UniProt O94782)
# Sequence (O94782 whole entry, looked up): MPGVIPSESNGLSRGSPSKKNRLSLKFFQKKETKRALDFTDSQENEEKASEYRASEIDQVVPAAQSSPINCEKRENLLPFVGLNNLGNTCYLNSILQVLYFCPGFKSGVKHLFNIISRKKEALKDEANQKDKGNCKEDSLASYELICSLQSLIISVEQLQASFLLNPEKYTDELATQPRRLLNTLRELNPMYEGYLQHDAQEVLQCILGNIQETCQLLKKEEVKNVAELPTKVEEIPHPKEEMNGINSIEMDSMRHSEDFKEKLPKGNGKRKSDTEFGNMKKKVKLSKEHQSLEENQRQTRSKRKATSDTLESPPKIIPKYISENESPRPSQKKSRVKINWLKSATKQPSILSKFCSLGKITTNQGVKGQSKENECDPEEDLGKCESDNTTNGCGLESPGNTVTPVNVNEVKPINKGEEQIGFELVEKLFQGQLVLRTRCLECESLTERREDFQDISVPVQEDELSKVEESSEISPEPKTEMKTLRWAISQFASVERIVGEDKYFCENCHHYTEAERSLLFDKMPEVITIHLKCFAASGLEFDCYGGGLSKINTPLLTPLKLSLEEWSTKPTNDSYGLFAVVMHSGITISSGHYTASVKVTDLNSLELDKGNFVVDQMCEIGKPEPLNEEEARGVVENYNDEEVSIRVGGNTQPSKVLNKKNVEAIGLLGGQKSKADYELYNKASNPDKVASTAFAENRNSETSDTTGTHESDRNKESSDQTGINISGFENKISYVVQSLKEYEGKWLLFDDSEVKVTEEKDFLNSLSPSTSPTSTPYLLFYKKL
# Test: Inhibitors of USP1/UAF1: Pilot qHTS (AID 504865); note: nearly all actives have a fitted effect of over 35% in size
# Conditions: purified USP1/UAF1, Ub-rhodamine cleavage fluorescence; series mostly up to 114 µM
# Procedure, shortened: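 USP1/UAF1 complex at 1 nM preincubated 15 min at room temperature with compound, then Ub-Rho substrate added at 150 nM final. Fluorescence (480/540 nm) read kinetically in 50 mM HEPES pH 7.8, 0.5 mM EDTA, 1 mM TCEP, 0.1 mg/ml BSA, 0.01% Tween-20.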
# Potency is the fitted concentration of half-maximal effect.
row,Compound,Potency
1,COC(=O)Nc1nc2ccc(C(=O)c3cccs3)cc2[nH]1,inactive
2,CCC1(C)CC(=O)NC1=O (centres undefined),inactive
3,Cc1cn([C@H]2C=C[C@@H](CO)O2)c(=O)[nH]c1=O,inactive
4,Fc1ccc([C@@H]2CCNC[C@H]2COc2ccc3c(c2)OCO3)cc1,inactive
5,C[C@H]1c2cccc(O)c2C(O)=C2C(=O)[C@]3(O)C(O)=C(C(N)=O)C(=O)[C@@H](N(C)C)[C@@H]3[C@@H](O)[C@@H]21,inactive
6,CCOC(=O)c1ncn2c1CN(C)C(=O)c1cc(F)ccc1-2,inactive
7,CS(=O)(=O)Nc1ccc([N+](=O)[O-])cc1Oc1ccccc1,inactive
8,NCCCCCC(=O)O,inactive
9,NC(CO)C(=O)NNCc1ccc(O)c(O)c1O (centres undefined),inactive
10,COc1ccccc1OCC(O)CN1CCN(CC(=O)Nc2c(C)cccc2C)CC1 (centres undefined),inactive
11,COc1ccc2c(c1)c(CC(=O)O)c(C)n2C(=O)c1ccc(Cl)cc1,inactive
12,CN1CCC(=C2c3ccccc3C=Cc3ccccc32)CC1,inactive
13,Nc1nnc(-c2cccc(Cl)c2Cl)c(N)n1,inactive
14,Cc1ccccc1N1C(=O)c2cc(S(N)(=O)=O)c(Cl)cc2NC1C (centres undefined),inactive
15,CC(C)C(=O)Nc1ccc([N+](=O)[O-])c(C(F)(F)F)c1,inactive
16,OCCN(CCO)c1nc(N2CCCCC2)c2nc(N(CCO)CCO)nc(N3CCCCC3)c2n1,31.6 µM (active) and 22.4 µM (active)
17,CC(C)NCC(O)COc1ccc(CCOCC2CC2)cc1 (centres undefined),inactive
18,CCc1cccc2c3c([nH]c12)C(CC)(CC(=O)O)OCC3 (centres undefined),inactive
19,COc1nc(C)nc(Cl)c1NC1=NCCN1,inactive
